Out of some 360,000 compounds screened, about 3,600 (1%) were called active. The list comes from a sample in which actives are over-represented; it also holds similar structures and randomly drawn compounds. A number with no mark means an inactive call.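 The calls were made as follows: active = compounds whose plate-normalised and pattern-corrected inhibition of the luciferase reporter signal at the single screening dose is 50% or more; inactive = the rest.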

What is called inhibition is the relative decrease from the control value, in per cent.

A short description of this assay: TROY pathway blockers in reporter cells – Q293 LMP1-TROYcd cells, NF-kB luciferase, uHTS, primary screen (AID 1347056). Conditions: 4 h, at 10 µM, active compounds read high.
Turning to `COc1cccc(-c2nc3ccc(N4CCN(C)CC4)cc3[nH]2)c1`, the inhibition is 79.8% (active).
To `Cc1ccc(OC(=O)N(C)C[C@@H]2OCc3cnnn3CCCC(=O)N([C@H](C)CO)C[C@@H]2C)cc1` belongs 0.42%.
To `CCOC(=O)C1SC2(C(F)(F)C(F)F)CC1(O)c1c(c(OC)c3occc3c1OC)O2` (stereo not given) belongs -1.26%.
In the case of `CCCCCCN=C(CC)c1c(O)n(CCCC)c(=O)[nH]c1=O` it was 17.9%; in that of `CCOC(=O)c1cccc(C2=C(CNC(=O)c3ccncc3)[C@H]3CC[C@@H](C2)N3Cc2ccccc2)c1`, -20.1%.
Regarding `COc1ccc(-n2nnnc2C(c2cccc3ccccc23)N2CCC(n3c(=O)[nH]c4ccccc43)CC2)cc1` (stereo not given), the inhibition was 27.6%.
Turning to `CCOC(=O)C(O)(c1ccc(N)c(OC)c1)C(F)(F)F` (stereo not given), the inhibition is 7.19%.
For `CNCC(O)c1cc(F)c(OCc2ccccc2)c(OCc2ccccc2)c1F` (stereo not given), the inhibition is 8.14%.
For `CC(=O)Nc1ccc(C(=O)C(Cc2ccccc2)N(C)C)cc1` (stereo not given), the inhibition is 0.62%.
For the molecule `CN(C)CC1Oc2ccccc2OC1(O)c1ccccc1` (stereo not given), the inhibition is 1.73%.
In the case of `CCOC(=O)c1c(N)n(Cc2ccccc2)c2nc3ccccc3nc12` it was 51.6% (active).
As to `COc1cc(C(c2c(O)c3ccccc3oc2=O)c2c(C)n(C)n(-c3ccccc3)c2=O)ccc1O` (stereo not given), the inhibition is -7.22%.
With `CC1CCC(N(C)C2CCN(C)CC2)CC1` (stereo not given), the inhibition was 18.6%.
Take `CNC(=O)Nc1ccc(C(O)(C(=O)OC)C(F)(F)F)cc1` (stereo not given): the inhibition is -7.62%.
To `COc1ccc(C(=O)C2CN(C)CC2C(=O)c2ccc(OC)cc2)cc1` (stereo not given) belongs -76.8%.
As for `CCC(C)(O)C(=O)OC1C(=O)OC2CC3C(C)=CC(=O)C(O)C3(C)C3C4(O)OCC23C1C(C)C4O` (stereo not given), the inhibition was 83.5% (active).
To `O=c1[nH]c2ccccc2n1C1CCN(C(c2ccccc2)c2nnnn2Cc2ccccc2)CC1` (stereo not given) belongs 18.3%; to `COc1cc(Cn2c(N)c(C(=O)NCc3ccco3)c3nc4ccccc4nc32)cc(OC)c1OC`, 13.5%.
In the case of `O=c1[nH]c2ccccc2n1C1CCN(C(c2ccnc3ccccc23)c2nnnn2Cc2ccccc2)CC1` (stereo not given) it was 73.9% (active); in that of `CN1CCC(OC(=O)c2cccc(F)c2)CC1`, -37.5%; in that of `Cc1ccc(C)c(NC2=NCCCS2)c1`, 1.74%.
In the case of `CCN1c2nc3c(C)cccn3c(=O)c2CC2(C(=O)N(C)C(=O)N(C)C2=O)C1C` (stereo not given) it was -6.84%.
For the molecule `Cc1ccc(C2CN(C)CC2C(=O)c2ccc(F)cc2)cc1` (stereo not given), the inhibition was 57.6% (active).
Regarding `O=C(CCCn1c(=O)[nH]c2cc(Cl)ccc2c1=O)N1CCC2(CC1)OCCO2`, the inhibition is 7.33%.
In the case of `CC(=O)Nc1ccccc1C(=O)OCC(=O)c1cccc2ccccc12` it was -7.86%.
With `CCOC(=O)[C@]12Cc3ccccc3[C@H]1N(C1CCCCC1)C(=O)c1cc(OC)ccc12`, the inhibition is 36.6%.
To `CC(=O)OC1C2(CC3N4C(=O)C5(CO)SSC4(CC31O)C(=O)N5C)OC(C)C(C)(C)C2=O` (stereo not given) belongs 64.8% (active); to `CC(C)c1ccc(OCC(=O)N2CCCN(C)CC2)cc1`, -4.27%.
As for `Cn1cc(C(=O)OCC(=O)N2CCCC2)c2ccccc21`, the inhibition was 8.39%.
Consider `CCn1cc(CN2CCCC(C(=O)c3cccc(C(F)(F)F)c3)C2)cn1` (stereo not given), for which the inhibition is 10.1%.
To `CCCCCCCCCCCCn1ccc(=N)cc1` belongs 64% (active); to `O=C(Nc1cccc2ccccc12)N1CCC2(CC1)OCCO2`, 38.5%; to `NCCc1c[nH]c2ccc(O)cc12`, 13%.
In the case of `COc1ccc(-c2nn(CCC#N)cc2C(=O)O)cc1` it was -1.21%; in that of `Cc1nc2nc(C)c(CCC(=O)N3CCC4(CC3)OCCO4)c(C)n2n1`, 3.18%.

Values taken from PubChem BioAssay AID1347056 (Sanford-Burnham Center for Chemical Genomics, 2019).
